Screens deposited in PubChem BioAssay by National Center for Advancing Translational Sciences (NCATS).
VDR inhibitor: Inhibitors of the vitamin D receptor (VDR): qHTS. Vitamin D3 receptor (Homo sapiens), P11473. VDR-SRC2-3 peptide fluorescence polarization, 2 h. Potency, µM, without a hit: max response, negative = inhibition, most hits filed as inhibitors. actives 0.93% (n = 400,000). AID 504847, 2011; also: % is scaled to controls: 0 for no effect and ±100 for the full control effect
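Compounds are added to VDR with labelled SRC2-3 coactivator peptide and held 2 h at room temperature. Inhibition of the VDR–peptide interaction is then read as a change in fluorescence polarization.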
PLK1 PBD inh: qHTS for Inhibitors of PLK1-PDB (polo-like kinase 1 - polo-box domain): Primary Screen; Serine/threonine-protein kinase PLK1 (Homo sapiens), P53350; Plk1 PBD binding of FITC phosphopeptide, fluorescence polarization; Potency, µM, inactives show max response, negative = inhibition, hits mostly inhibitors; actives 2.8% (n = 360,000); also: series mostly up to about 57 µM; % is scaled to controls: 0 for no effect and ±100 for the full control effect; nearly all actives have a fitted effect of over 65% in size
Pin1 inh: qHTS Assay to Find Inhibitors of Pin1. Peptidyl-prolyl cis-trans isomerase NIMA-interacting 1 (Homo sapiens), Q13526. Pin1 FP peptide displacement, HiFluor488, 10 min. Potency, µM (top dose mostly 115 µM), without a hit: at the top dose activity, negative = inhibition, usual class: inhibitors. actives 0.009% (n = 390,000); active = well fitted inhibition curve with a large enough effect in the polarisation, with a control signal flat, not every such curve was filed as active; inconclusive = small, poorly fitted or top-dose-only effect, or effect the other way, or a change in a side signal; inactive = no such curve, though single readings can be large or run the other way; the % refers to the polarisation; also: % is scaled to controls: 0 for no effect and ±100 for the full control effect
Target sequence (Q13526 whole entry, looked up): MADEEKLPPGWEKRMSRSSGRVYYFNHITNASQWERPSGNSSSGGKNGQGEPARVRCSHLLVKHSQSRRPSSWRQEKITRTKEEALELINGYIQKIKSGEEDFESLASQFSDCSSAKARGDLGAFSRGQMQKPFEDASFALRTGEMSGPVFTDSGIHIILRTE
S-ASM inh: Inhibitors of Secretory Acid Sphingomyelinase (S-ASM): qHTS; actives 0.006% (n = 340,000); Potency, µM (doses to about 57.5 µM), for inactives: at the highest dose activity change, negative = inhibition, actives largely listed as inhibitors; placental ASM, HMU-PC fluorogenic substrate, 60 min; Sphingomyelin phosphodiesterase (Homo sapiens), P17405
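HMU-PC0 cleavage (9 uM final) by human placental ASM, 60 min at 37 °C following 10 min compound exposure at RT; stopped at pH 10, fluorescence Ex 386/Em 447 nm.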
Tb PFK block: qHTS Assay to Find Inhibitors of T. brucei phosphofructokinase. ATP-dependent 6-phosphofructokinase (Trypanosoma brucei brucei), O15648. T. brucei PFK, ADP-Glo luminescence. Potency, µM (doses to about 57.5 µM), for the others: at the top dose activity, negative = inhibition, most hits filed as inhibitors. actives 0.17% (n = 330,000). AID 485367, 2010;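 also: 0% = uninhibited 1x PFK enzyme wells and -100% = no-enzyme wells; nearly all actives have a fitted effect of over 60% in size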
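Activity is normalized to no-enzyme wells (full inhibition) and 1.25 nM enzyme wells (no inhibition). Reaction: 0.5 mM F6P, 0.1 mM ATP, 45 min RT, ADP-Glo luminescence; concentration-response curves fitted and classed by quality.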
TDP1 inh: qHTS Assay for Inhibitors of Tyrosyl-DNA Phosphodiesterase (TDP1); Tyrosyl-DNA phosphodiesterase 1 (Homo sapiens), Q9NUW8; recombinant TDP1, AlphaScreen DNA substrate cleavage; Potency, µM (series often up to 130 µM), for inactives: at the highest dose activity change, negative = inhibition, hits mostly inhibitors; actives 0.28% (n = 350,000); also: % is scaled to controls: 0 for no effect and ±100 for the full control effect; nearly all actives have a fitted effect of over 40% in size
Target sequence (Q9NUW8 whole entry, looked up): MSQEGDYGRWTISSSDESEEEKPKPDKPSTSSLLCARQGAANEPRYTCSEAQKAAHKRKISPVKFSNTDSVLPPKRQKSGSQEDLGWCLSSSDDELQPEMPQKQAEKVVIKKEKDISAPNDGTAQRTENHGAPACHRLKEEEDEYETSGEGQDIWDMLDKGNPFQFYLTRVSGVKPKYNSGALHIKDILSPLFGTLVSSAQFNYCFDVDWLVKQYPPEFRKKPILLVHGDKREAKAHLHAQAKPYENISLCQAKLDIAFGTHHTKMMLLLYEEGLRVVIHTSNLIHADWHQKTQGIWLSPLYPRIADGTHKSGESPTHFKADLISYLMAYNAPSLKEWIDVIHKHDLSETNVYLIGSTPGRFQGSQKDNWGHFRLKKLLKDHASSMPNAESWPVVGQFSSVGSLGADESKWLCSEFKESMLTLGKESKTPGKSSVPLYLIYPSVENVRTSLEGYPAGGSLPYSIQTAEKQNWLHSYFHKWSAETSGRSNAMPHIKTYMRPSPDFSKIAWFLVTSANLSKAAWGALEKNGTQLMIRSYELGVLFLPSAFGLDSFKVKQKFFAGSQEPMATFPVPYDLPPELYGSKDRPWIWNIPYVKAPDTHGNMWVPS
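Signal: AlphaScreen proximity between streptavidin donor and anti-FITC acceptor beads on intact substrate. Reaction: Tdp1 1 nM, substrate 15 nM final, 5 min RT after 15 min compound preincubation.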
* marks the source's active call; other numbers are inactive results; ? = inconclusive; . = not tested or not shown; ! = not active in a repeat; [ ] = remark or other dose. Most compounds without a hit are left out; they make up all but 3.1% or so of the library. Unless noted, calls follow the shape of the dose curve; as a rule, active = well fitted curve in the direction sought with a large enough effect; inconclusive = small, poorly fitted or top-dose-only effect, or another doubt; inactive = no such curve, though single readings can be large; an effect the other way counts as inactive or inconclusive. Potency is read from the fitted curve at half-maximal effect.

SMILES | VDR inhibitor | PLK1 PBD inh | Pin1 inh | S-ASM inh | Tb PFK block | TDP1 inh
CCSC(=O)N=Nc1ccc(O)cc1 | ? | 26.7µM* | 11.0% | -9.9% | . | .
CC(C)CN(Cc1cc(=O)oc2cc(-c3ccccc3)c(O)cc12)CC(C)C | -23.7% | 29.9µM* | -3.8% | 3.9% | -8.4% | .
COc1cccc(NC(=O)C2CCN(S(=O)(=O)c3ccc4c(c3)NC(=O)CO4)CC2)c1 | ? | 21.2µM* | 4.7% | 0.0% | -6.4% | 3.1%
Cc1ccccc1S(=O)(=O)N1[C@@H](c2ccc(Br)cc2)C(C(=O)O)=CC[C@H]1c1ccc(Cl)cc1 | ? | 21.2µM* | . | 1.4% | 0.0% | -0.4%
CC1CCCCN1C(=O)CSc1nc(C2CC2)nc2c1cnn2-c1ccccc1 (stereo unspecified) | -10.5% | 26.7µM* | -2.2% | -4.3% | -10.4% | 9.3%
Cn1c(/N=C/c2c(O)ccc3ccccc23)nc2ccccc21 | 35.5µM* | 1.34µM* | -3.1% | 4.8% | -3.8% | -6.1%
COc1ccc(Cl)cc1NC(=O)CN1C(=O)CSc2ccc(S(=O)(=O)N3CCCC3)cc21 | -3.8% | . | 60.7% | . | . | 5.1%
COc1ccc(C(=S)N(C)C)cc1OC | ? | 18.9µM* | 3.1% | 3.9% | 5.9% | 2.5%
COc1ccc(Cn2ccc3nc(C)c(C(=O)N4CCN(c5ccccc5OC)CC4)cc3c2=O)cc1 | 8.4% | . | -0.1% | . | . | 9.7%
CCOc1ccc(CCNC(=O)c2c3c(nc4ccccc24)C(=O)N(C2CCCCC2)C3)cc1 | 1.3% | . | 1.8% | . | . | 3.2%
O=C1c2cccc3c(Cl)ccc(c23)C(=O)N1O | 17.0% | -4.3% | -1.9% | -2.1% | 0.9% | 22.4µM*
CN(C(=S)NC(=O)Cc1ccccc1)c1ccccc1 | -27.9% | 29.9µM* | -0.2% | -2.0% | -2.3% | -4.8%
O=c1nc2c(O)cccn2c2c1c(=O)[nH]c1ccccc12 | 2.2% | 23.8µM* | ? | 6.1% | 0.0% | -5.7%
Cc1cc(C(=O)Nc2sc3c(c2C#N)CCCCC3)cs1 | 9.4% | -23.9% | 3.5% | -2.9% | -19.3% | -9.1%
Cc1ccc(Cl)cc1NC(=O)c1ccc(NC(=O)N2CCSc3ncccc32)cc1 | 2.5% | . | 5.7% | . | . | 8.5%
CCCCCCCCCCCCCCCCCC(=O)NCC(COP(=O)([O-])OCC[N+](C)(C)C)OCC (stereo unspecified) | -8.3% | . | . | . | . | 4.8%
Cc1nn(C)c(C)c1NC(=O)CSc1nc(C2CC2)nc2c1cnn2-c1ccccc1 | 16.1% | -18.0% | -5.0% | -4.7% | -2.0% | 3.1%
CCNC(=O)Nc1nc2ccccc2s1 | -0.2% | 7.6% | -6.8% | 4.1% | 3.4% | 1.1%
COc1cccc(NC(=O)CSc2nc3ccc(NC(=O)c4ccco4)cc3s2)c1 | 14.6% | . | 74.8% | . | . | 3.6%
COc1ccc(OC)c(NC(=O)c2cc3cc(C)ccc3n2C)c1 | 9.6% | . | 15.9% | . | . | -0.5%
COc1ccc(CC(=S)NCCc2ccccc2)cc1 | ? | 7.52µM* | -4.9% | -3.0% | 0.1% | .
CCOC(=O)c1ccc(NC(=O)CSc2nccn2C)cc1 | -3.4% | -14.2% | 5.7% | -3.0% | 3.4% | 8.8%
Cc1cc(C)c(S(=O)(=O)NCC(c2ccco2)N2CCN(c3ccccc3)CC2)c(C)c1 (stereo unspecified) | 15.8% | . | 3.6% | . | . | 2.6%
CCOC(=O)C1(Cc2cccc(Cl)c2)CCCN(C(=O)c2ccco2)C1 (stereo unspecified) | ? | 13.4µM* | 4.5% | -0.7% | -2.1% | -0.2%
CC1=NN(c2cccc(C(=O)O)c2)C(=O)/C1=C\C=C\c1ccco1 | ? | 8.44µM* | . | -2.6% | 21.3µM* | -2.8%[56.1 µM]
SMILES | VDR inhibitor | PLK1 PBD inh | Pin1 inh | S-ASM inh | Tb PFK block | TDP1 inh
C=CCn1c(SCC(=O)Nc2ccc(O)cc2)nc2sc(C)c(C)c2c1=O | -4.1% | ? | -6.0% | -4.1% | . | .
COc1ccc(NC(=O)CCN2C(=O)[C@@H]3[C@H](C2=O)[C@H]2C=C[C@@H]3C2)cc1 | -24.2% | 26.7µM* | -13.5% | 4.4% | -0.9% | 5.6%
CCCCCCCc1c(C#N)c(N)[nH]c(=S)c1C#N | ? | 23.8µM* | -0.1% | -14.3% | 1.8% | 8.4%
CNc1cc(F)nc(F)n1 | -28.7% | 9.47µM* | -4.5% | 19.0% | -5.8% | -5.3%
Cc1oc(=O)c(NC(=O)c2ccccc2)cc1C(=O)c1ccccc1 | 17.8µM* | -24.9% | 5.8% | -0.7% | -24.7% | 1.1%
O=C(CSc1cn(CC(=O)N2CCCCC2)c2ccccc12)NCC1CCCO1 (stereo unspecified) | ? | 26.7µM* | ? | 11.3% | -0.2% | -1.3%
COc1ccc(C2Nc3ccccc3C(=O)N2CCCN(C)C)cc1COc1ccc(NC(C)=O)cc1 (stereo unspecified) | . | . | 1.6% | . | . | -0.7%
O=C1/C(=C\c2cccnc2)Sc2ccccc21 | ? | 23.8µM* | 3.1% | -0.5% | -1.5% | 5.4%
Cc1c(CCCC(=O)O)sc(N)c1C(=O)c1cccc(C(F)(F)F)c1 | 89.1µM* | . | -8.5% | 11.8% | . | .
CC1CCN(CC2CCN(C(=O)NCc3ccc(F)cc3)CC2)CC1 | 11.5% | . | -2.9% | . | . | -2.5%
COC(=S)N/C(=N\S(=O)(=O)c1ccc(Cl)cc1)c1ccccc1 | 89.1µM* | 23.8µM* | 2.2% | 4.2% | 1.9% | 2.1%
O=C(/C=C/c1ccc(O)cc1)c1ccccc1O | 5.62µM* | . | . | . | . | 23.2%[56.1 µM]
O=S(=O)(c1ccc2c(c1)OCCO2)N1CCN(S(=O)(=O)c2ccc(F)c(F)c2F)CC1 | . | . | 2.6% | . | . | .
Fc1ccc(/C=N/Nc2nccnc2Cl)cc1 | -1.7% | 4.5% | 4.0% | 7.4% | -11.7% | -2.6%
CC1CCc2c(sc3[nH]c(=S)n(C)c(=O)c23)C1 (stereo unspecified) | ? | 10.6µM* | 16.5% | -4.5% | -7.3% | .
NC(=O)Cn1cnc2c(nnn2-c2ccc(F)cc2)c1=O | -18.0% | 26.7µM* | 18.9% | 2.3% | 7.1% | .
